Compound activity deposited in PubChem BioAssay by Broad Institute.
A selection follows.
aSyn 5UTR act: Activators via SNCA 5'UTR binding, MLPCN; alpha-synuclein 5'UTR reporter, activators screen; activity score, % (tested at 7.5 µM), hits read low; 300,000 compounds, 7.1% hits; AID 1814; in the data active means activity score below about -60%
Of the large screens only hits and unclear results are named; the others gave an inactive call.

CC(=O)NCc1ccc(C(=O)CCl)s1	aSyn 5UTR act -64.3
N=c1c2c(-c3ccccc3)c(-c3ccccc3)n(Cc3ccccc3)c2ncn1CCO	none
O=C(Cc1sc(Nc2ccccc2)nc1-c1ccccc1)NCc1ccccc1	aSyn 5UTR act -122.6
Cc1cccc(N=Nc2c(C)nn(-c3ccccc3)c2N)c1C	aSyn 5UTR act -124
CCOC(=O)c1c(C)[nH]c(C(=O)Nc2ccc(C)c(Cl)c2)c1C	aSyn 5UTR act -108
Cc1nc(Nc2ccccc2)sc1C(=O)Nc1ccccc1	aSyn 5UTR act -102
COc1ccccc1/C=C\C=N\NC(=O)c1ccco1	aSyn 5UTR act -97.9
Cc1ccc(C(=O)C(C(=O)/C=C/c2ccccc2)=C2SCCCS2)cc1	aSyn 5UTR act -102
Cc1ccc(/C=N/NC(=O)c2nn(C)cc2Cl)cc1	aSyn 5UTR act -108
COc1ccc(-c2c3c(nc4sc(C(=O)Nc5ccccc5)c(N)c24)CCC3)cc1	aSyn 5UTR act -128
CN(C)c1ccc(NC(=O)CCn2c(=S)oc3ccccc32)cc1	aSyn 5UTR act -100
CCN(CC)c1cc(C)c2cc(NC(=O)c3cccs3)ccc2n1	aSyn 5UTR act -65
Cc1cc(=O)n(C(NC(=O)c2ccccc2)C(=O)c2ccccc2)cn1 (configuration not stated)	aSyn 5UTR act -84.1
Cc1cc(C(=O)Nc2ccccc2)oc(=O)c1	aSyn 5UTR act -85
CN(C)C(=O)c1cc(-c2ccccc2)no1	aSyn 5UTR act -80
Cc1ccc2c(CC(=O)Nc3sccc3C(N)=O)coc2c1	aSyn 5UTR act -183.1
O=C(CN1C(=O)C2C3C=CC(C4CC34)C2C1=O)Nc1cnc2ccccc2c1 (configuration not stated)	aSyn 5UTR act -83.2
CCNC(=O)C(=O)Nc1ccc(OC)c(Cl)c1	aSyn 5UTR act -83
C=CCn1c(SCC(=O)Nc2ccc(F)cc2F)nnc1-c1cnccn1	aSyn 5UTR act -107
C/C(=N\Nc1nc(C)c(C)s1)c1ccc([N+](=O)[O-])cc1	aSyn 5UTR act -130.0
CC(=O)c1ccc(NC(=O)CSc2nc(N3CCOCC3)nc(N3CCOCC3)n2)cc1	aSyn 5UTR act -73
O=C(COc1ccc(Cc2ccccc2)cc1)c1ccc(F)cc1	aSyn 5UTR act -72
O=C(Nc1ccc(SC(F)F)cc1)c1ccc2nccnc2c1	aSyn 5UTR act -217.9
O=C1C(=O)c2ccc(-c3ccccc3)cc2-c2ccccc21	none
COc1ccccc1NC(=O)C(=O)N/N=C(\C)CC(=O)Nc1ccc(OCc2ccccc2)cc1	aSyn 5UTR act -61.6
C[n+]1c(/C=C/c2ccc(O)cc2)ccc2ccccc21	aSyn 5UTR act -172
CC1=CC(=C2C(=O)c3ccccc3C2=O)C=C(C)N1C	aSyn 5UTR act -132.1
CC(=O)Oc1c(Cl)cc(Cl)cc1/C=C/c1ccc2ccccc2n1	aSyn 5UTR act -205
O=C(CC1C(=O)NCCN1Cc1ccc(F)cc1Cl)NCc1ccon1 (configuration not stated)	aSyn 5UTR act -68.1
Oc1ccc(NCc2ccc(OCc3ccccc3)cc2)cc1	aSyn 5UTR act -100.2
Cc1ccc(NC(=O)Nc2cnccn2)cc1	aSyn 5UTR act -118
CS(=O)(=O)NCc1ccc(C(=O)NCCOc2ccccc2)cc1	aSyn 5UTR act -120
COCC(=O)Nc1cc(C(=O)Nc2ccccc2)ccc1Cl	aSyn 5UTR act -78.9
CC(=O)c1sc(NC(=O)c2ccco2)nc1-c1ccccc1	aSyn 5UTR act -115
Cc1nc(C)c(-c2csc(Nc3ncccc3C)n2)s1	aSyn 5UTR act -240
O=C(NC(=S)Nc1ccc(O)cc1)c1cncc(Br)c1	aSyn 5UTR act -71
c1ccc(-n2ncc3c(NCc4cccnc4)ncnc32)cc1	aSyn 5UTR act -114.3
CCOC(=O)c1c(C)[nH]c(C(=O)Nc2ccc(NC(C)=O)cc2)c1C	none
CC#CC(=O)N1CCC(CCc2ccccc2)(C(=O)OCC)CC1	none
CC(C)COC(=O)c1ccc(NC(=O)C2C3CCC(C3)C2C(=O)O)cc1 (configuration not stated)	aSyn 5UTR act -131
CCc1ccc2oc(C(=O)Nc3cccnc3)c(C)c2c1	aSyn 5UTR act -220.4
CCc1ccccc1NC(=O)c1cc2ncc(Br)cn2n1	aSyn 5UTR act -78.9
COc1ccc(NC(=O)c2[nH]c(C)c(C(C)=O)c2C)cc1Cl	aSyn 5UTR act -77
CSc1cccc(NC(=O)COc2ccccc2C)c1	aSyn 5UTR act -85
O=C(NCc1cccnc1)Nc1ccc2c(c1)OCO2	aSyn 5UTR act -63.2
CCOC(=O)CNC(=O)c1ccc(SCC)cc1	aSyn 5UTR act -91
Cc1ccc(-c2nnc(-c3ccccc3)o2)cc1Br	aSyn 5UTR act -149
COc1cc(SC)ccc1C(=O)Nc1nc2ccccc2[nH]1	none
Cc1cc(C(=O)OC(C(=O)Nc2ccc(C)c(Cl)c2)c2ccccc2)c(C)o1 (configuration not stated)	aSyn 5UTR act -68
Clc1ccc(-c2ccc(SCc3ccccn3)nn2)cc1	aSyn 5UTR act -141
Brc1ccc(-c2ncc3ccccn23)cc1	aSyn 5UTR act -130.4
Nc1c(C(=O)c2ccc(Br)cc2)oc2ccccc12	aSyn 5UTR act -173.7
O=C(c1ccc(Cl)cc1)N1CCCCC(Sc2nnc(-c3ccc4c(c3)OCO4)o2)C1=O (configuration not stated)	none
O=C(Nc1ccc(OC(F)(F)F)cc1)c1ccc2nccnc2c1	aSyn 5UTR act -112.3
N#C/C(=C/c1ccc(OCc2ccccc2)cc1)C(=O)NC1CCCCC1	aSyn 5UTR act -120.9
COC(=O)c1ccc(N2CCN(c3ccccc3)CC2)nc1	aSyn 5UTR act -231
COc1ccc(-c2cc(-c3cc(C)ccc3O)[nH]n2)cc1	aSyn 5UTR act -249
c1ccc(-n2cnnc2SCc2nc3ccccc3s2)cc1	aSyn 5UTR act -145.8
COc1cc(C(=O)Nc2ccc(C(C)=O)cc2)c(Br)c(OC)c1OC	aSyn 5UTR act -83.3
CCN(CC)S(=O)(=O)c1ccc(-c2cn3cc(Cl)ccc3n2)cc1	aSyn 5UTR act -91.5
CCN1CCN(C(CNC(=O)c2ccc3c(c2)OCO3)c2cccnc2)CC1 (configuration not stated)	aSyn 5UTR act -68.6
CSc1ccc(/C=C/c2cc(=O)c3ccccc3[nH]2)cc1	aSyn 5UTR act -69
Cc1ccc(C(=O)N2CCN(S(=O)(=O)c3ccccc3[N+](=O)[O-])C2)cc1	aSyn 5UTR act -65
O=C(NCc1cccs1)c1cc(-c2cccs2)on1	aSyn 5UTR act -169
Nc1c(-c2ccc(Cl)cc2)cnn1-c1cccc([N+](=O)[O-])c1	aSyn 5UTR act -134
CCN(CC)CCCNC(=S)N1CCN(c2nc(-c3ccc(F)cc3)cs2)CC1	none
C/C(O)=C(\N=Nc1cc(C)ccc1O)C(N)=O	aSyn 5UTR act -65
COc1ccc2o/c(=N\O)c(C(=O)Nc3ccc(C)cc3)cc2c1	aSyn 5UTR act -281.7
O=C(NC(=S)Nc1ccc2ncccc2c1)c1ccccc1	aSyn 5UTR act -137.1
Cc1nnc2ccc(-c3ccc(NC(=O)c4ccco4)cc3)nn12	aSyn 5UTR act -254
CSCc1nc2sc(C(=O)Nc3nc(C)cs3)c(C)c2c(=O)[nH]1	aSyn 5UTR act -92.4
CCN(CC)CCN(C(=O)/C=C/c1cccs1)c1nc2ccc(C)cc2s1	aSyn 5UTR act -79.2
O=C(O)COn1c(-c2ccc(Cl)cc2)nc2ccc(Cl)cc21	aSyn 5UTR act -123
O=C(Nc1ccc(-n2cc(Cl)cn2)cc1)c1ccncc1	aSyn 5UTR act -92
COc1ccc(-c2ccc(SC)nn2)cc1	none
O=C(CSc1cn(Cc2ccccc2)c2ccccc12)N1CCOCC1	aSyn 5UTR act -129.4
Cc1ccccc1NC(=O)C(=O)c1cn(C)c2ccccc12	aSyn 5UTR act -133
Cc1ccc(CSc2ccc(-c3cccs3)nn2)cc1	aSyn 5UTR act -99
COc1ccc(/C=C/C(=O)c2ccccc2O)cc1	aSyn 5UTR act -233
